Results from article PMC5540273 (PLoS ONE, 2017).
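Also: KINOMEscan kinase panel screen.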

What follows are compounds tested on DAPK3. Conditions: concentration: 1 μM, replicates: in singlicate; n = 1.
With `CCc1nc(-c2cccc(C)c2)c(-c2ccncc2)s1` the “%Inh” value was 9%.
With `COc1cc(OC)cc(-c2cc3cnc(N)nc3nc2NC(=O)NC(C)(C)C)c1` the “%Inh” value was 0%.
For `Nc1ncnc2c1ncn2-c1cccc(F)c1` [SKF-97560], the “%Inh” value was 8%.
With `COc1cc2ncn(-c3cc(OCc4ccncc4)c(C(N)=O)s3)c2cc1OC` [GSK336313] the “%Inh” value was 10%.
`Fc1cccc(CSc2nnc(-c3ccc4c(c3)CCO4)o2)c1` was tested, and the “%Inh” value was 0%.
For `CCC(=O)c1c(-c2ccccc2)c2cc(Cl)ccc2c(=O)n1Cc1cc(S(C)(=O)=O)n(CCC(C)(C)O)n1`, the “%Inh” value was 0%.
With `CCn1c(-c2ccoc2)nc2cnccc21` [SB-733887] the “%Inh” value was 14%.
For `CCc1ccc(-c2ccc3c(c2)-c2nn(C)cc2S(=O)(=O)N3C)cc1`, the “%Inh” value was 9%.
With `COc1ccc(-c2coc3ccc(-c4nnc(SCc5cccc(C#N)c5)o4)cc23)cc1` the “%Inh” value was 0%.
With `COC(=O)c1c(-c2ccccc2)c2cc(C)ccc2c(=O)n1Cc1ccccc1` the “%Inh” value was 0%.
For `Cl.NS(=O)(=O)c1cccc(Nc2cc(-c3ccc(F)cc3)n[nH]2)c1` [GW824645], the “%Inh” value was 0%.
`COC(=O)c1c(-c2ccccc2)c2cc(Br)ccc2c(=O)n1Cc1ccc(NC(=O)CCC(=O)O)cc1` was tested, and the “%Inh” value was 0%.
`COc1ccc(CNC(=O)NC2CCN(c3ccnc(Nc4ccc(F)cc4)n3)C2)cc1` (centres unmarked) [GSK1379706] was tested, and the “%Inh” value was 30%.
`CCS(=O)(=O)c1ccc(OC)c(Nc2ncc(-c3ccc(F)cc3)o2)c1.Cl` [GW591947] was tested, and the “%Inh” value was 15%.
In the case of `Cc1nn2c(=O)cc(N3CCOCC3)nc2n1Cc1cccc(Cl)c1Cl` [GSK2342769], the “%Inh” value is reported as 64%.
With `CCS(=O)c1ccc(-c2coc3ccc(-c4nnc(C)o4)cc23)cc1` (centres unmarked) the “%Inh” value was 0%.
In the case of `COc1cc(Nc2nccc(N3CCC(NC(=O)C(C)c4ccc(Cl)cc4)C3)n2)cc(OC)c1OC` (centres unmarked) [GSK1379757], the “%Inh” value is reported as 0%.
For `COc1cc2ncn(-c3cc(OCc4ccncc4Br)c(C(N)=O)s3)c2cc1OC` [GW854278], the “%Inh” value was 6%.
For `Cl.c1ccc(Cn2cnc3cc(Nc4ncnc5ccccc45)ccc32)cc1` [GW272142], the “%Inh” value was 22%.
`CCC(=O)c1c(-c2ccccc2)c2cc(Cl)ccc2c(=O)n1Cc1cc(C(=O)NC2CC2)n(C)n1` was tested, and the “%Inh” value was 0%.
In the case of `Nc1nccc2scc(-c3ccc4c(c3)CCN4C(=O)Cc3ccccc3)c12` [GSK2576924], the “%Inh” value is reported as 21%.
In the case of `COc1ccc(-c2cc3c(C)nc(N)nc3n([C@H]3CC[C@H](O)CC3)c2=O)cn1`, the “%Inh” value is reported as 1%.
`Nc1nc(-c2ccccc2F)c(-c2ccnc3ccccc23)s1` [GW560459] was tested, and the “%Inh” value was 13%.
`COc1cccc(C2=C(N(C)c3ccccc3)C(=O)NC2=O)c1` [SB-334865] was tested, and the “%Inh” value was 14%.
`CCn1c(-c2nonc2N)nc2ccccc21` [SB-693162/GW549034] was tested, and the “%Inh” value was 0%.
For `COc1cc2nccc(Nc3ccc(OCc4ccc(NC(C)=O)cc4)cc3)c2cc1OC.Cl` [GW440135], the “%Inh” value was 1%.
In the case of `Cc1ccc(Oc2ccc(Nc3ncnc4cc[nH]c34)cc2C)cn1`, the “%Inh” value is reported as 0%.
For `O=C(Nc1n[nH]c2cc(-c3ccccc3F)ccc12)C1CC1` [SB-733371], the “%Inh” value was 0%.
`O=C1NC(=O)C(c2ccccc2)=C1Nc1cccc(O)c1` [SB-390534] was tested, and the “%Inh” value was 0%.
In the case of `COc1ccc(-c2cc3c(C)nc(N)nc3n([C@H]3CC[C@H](OCCO)CC3)c2=O)cn1`, the “%Inh” value is reported as 0%.
`Cn1c(=O)c(F)c(Nc2ccc(I)cc2F)c2c(=O)n(OC[C@H](O)CO)cnc21` was tested, and the “%Inh” value was 13%.
`Nc1n[nH]c2ncc(-c3ccccc3)cc12` [SB-517081] was tested, and the “%Inh” value was 29%.
For `CCC(=O)c1c(-c2ccccc2)c2cc(Cl)ccc2c(=O)n1Cc1cc(S(C)(=O)=O)n(CC(N)=O)n1`, the “%Inh” value was 6%.
With `Nc1ncnc2c1ncn2-c1ccc(Cl)cc1` [AH2635] the “%Inh” value was 0%.
With `Cc1nnc(-c2ccc3ncn(-c4ccc(S(C)=O)cc4)c3c2)o1` (centres unmarked) the “%Inh” value was 0%.
For `COc1cc2ncn(-c3cc(OCc4ccc(S(C)(=O)=O)cc4)c(C(N)=O)s3)c2cc1OC` [GW869979], the “%Inh” value was 9%.
With `CCC(=O)c1c(-c2ccccc2)c2cc(Cl)ccc2c(=O)n1Cc1ccc(C(=O)O)cc1` the “%Inh” value was 0%.

What follows are compounds tested on T1, DCAMKL1. Conditions: concentration: 1 μM, replicates: in singlicate; n = 1.
T1 construct: gene DCLK1
For `CCc1nc(-c2cccc(C)c2)c(-c2ccncc2)s1`, the “%Inh” value was 30%.
With `COc1cc(OC)cc(-c2cc3cnc(N)nc3nc2NC(=O)NC(C)(C)C)c1` the “%Inh” value was 0%.
With `Nc1ncnc2c1ncn2-c1cccc(F)c1` [SKF-97560] the “%Inh” value was 0%.
`COc1cc2ncn(-c3cc(OCc4ccncc4)c(C(N)=O)s3)c2cc1OC` [GSK336313] was tested, and the “%Inh” value was 4%.
For `Fc1cccc(CSc2nnc(-c3ccc4c(c3)CCO4)o2)c1`, the “%Inh” value was 20%.
With `CCC(=O)c1c(-c2ccccc2)c2cc(Cl)ccc2c(=O)n1Cc1cc(S(C)(=O)=O)n(CCC(C)(C)O)n1` the “%Inh” value was 15%.
In the case of `CCn1c(-c2ccoc2)nc2cnccc21` [SB-733887], the “%Inh” value is reported as 34%.
For `CCc1ccc(-c2ccc3c(c2)-c2nn(C)cc2S(=O)(=O)N3C)cc1`, the “%Inh” value was 22%.
In the case of `COc1ccc(-c2coc3ccc(-c4nnc(SCc5cccc(C#N)c5)o4)cc23)cc1`, the “%Inh” value is reported as 35%.
For `COC(=O)c1c(-c2ccccc2)c2cc(C)ccc2c(=O)n1Cc1ccccc1`, the “%Inh” value was 0%.
In the case of `Cl.NS(=O)(=O)c1cccc(Nc2cc(-c3ccc(F)cc3)n[nH]2)c1` [GW824645], the “%Inh” value is reported as 15%.
For `COC(=O)c1c(-c2ccccc2)c2cc(Br)ccc2c(=O)n1Cc1ccc(NC(=O)CCC(=O)O)cc1`, the “%Inh” value was 16%.
For `COc1ccc(CNC(=O)NC2CCN(c3ccnc(Nc4ccc(F)cc4)n3)C2)cc1` (centres unmarked) [GSK1379706], the “%Inh” value was 14%.
With `CCS(=O)(=O)c1ccc(OC)c(Nc2ncc(-c3ccc(F)cc3)o2)c1.Cl` [GW591947] the “%Inh” value was 9%.
`Cc1nn2c(=O)cc(N3CCOCC3)nc2n1Cc1cccc(Cl)c1Cl` [GSK2342769] was tested, and the “%Inh” value was 0%.
`CCS(=O)c1ccc(-c2coc3ccc(-c4nnc(C)o4)cc23)cc1` (centres unmarked) was tested, and the “%Inh” value was 36%.
With `COc1cc(Nc2nccc(N3CCC(NC(=O)C(C)c4ccc(Cl)cc4)C3)n2)cc(OC)c1OC` (centres unmarked) [GSK1379757] the “%Inh” value was 11%.
With `COc1cc2ncn(-c3cc(OCc4ccncc4Br)c(C(N)=O)s3)c2cc1OC` [GW854278] the “%Inh” value was 0%.
`Cl.c1ccc(Cn2cnc3cc(Nc4ncnc5ccccc45)ccc32)cc1` [GW272142] was tested, and the “%Inh” value was 4%.
With `CCC(=O)c1c(-c2ccccc2)c2cc(Cl)ccc2c(=O)n1Cc1cc(C(=O)NC2CC2)n(C)n1` the “%Inh” value was 12%.
With `Nc1nccc2scc(-c3ccc4c(c3)CCN4C(=O)Cc3ccccc3)c12` [GSK2576924] the “%Inh” value was 16%.
`COc1ccc(-c2cc3c(C)nc(N)nc3n([C@H]3CC[C@H](O)CC3)c2=O)cn1` was tested, and the “%Inh” value was 0%.
For `Nc1nc(-c2ccccc2F)c(-c2ccnc3ccccc23)s1` [GW560459], the “%Inh” value was 12%.
For `COc1cccc(C2=C(N(C)c3ccccc3)C(=O)NC2=O)c1` [SB-334865], the “%Inh” value was 18%.
In the case of `CCn1c(-c2nonc2N)nc2ccccc21` [SB-693162/GW549034], the “%Inh” value is reported as 0%.
In the case of `COc1cc2nccc(Nc3ccc(OCc4ccc(NC(C)=O)cc4)cc3)c2cc1OC.Cl` [GW440135], the “%Inh” value is reported as 4%.
In the case of `Cc1ccc(Oc2ccc(Nc3ncnc4cc[nH]c34)cc2C)cn1`, the “%Inh” value is reported as 0%.
In the case of `O=C(Nc1n[nH]c2cc(-c3ccccc3F)ccc12)C1CC1` [SB-733371], the “%Inh” value is reported as 16%.
With `O=C1NC(=O)C(c2ccccc2)=C1Nc1cccc(O)c1` [SB-390534] the “%Inh” value was 6%.
With `COc1ccc(-c2cc3c(C)nc(N)nc3n([C@H]3CC[C@H](OCCO)CC3)c2=O)cn1` the “%Inh” value was 0%.
For `Cn1c(=O)c(F)c(Nc2ccc(I)cc2F)c2c(=O)n(OC[C@H](O)CO)cnc21`, the “%Inh” value was 13%.
For `Nc1n[nH]c2ncc(-c3ccccc3)cc12` [SB-517081], the “%Inh” value was 13%.
For `CCC(=O)c1c(-c2ccccc2)c2cc(Cl)ccc2c(=O)n1Cc1cc(S(C)(=O)=O)n(CC(N)=O)n1`, the “%Inh” value was 24%.
`Nc1ncnc2c1ncn2-c1ccc(Cl)cc1` [AH2635] was tested, and the “%Inh” value was 10%.
For `Cc1nnc(-c2ccc3ncn(-c4ccc(S(C)=O)cc4)c3c2)o1` (centres unmarked), the “%Inh” value was 37%.
With `COc1cc2ncn(-c3cc(OCc4ccc(S(C)(=O)=O)cc4)c(C(N)=O)s3)c2cc1OC` [GW869979] the “%Inh” value was 1%.
With `CCC(=O)c1c(-c2ccccc2)c2cc(Cl)ccc2c(=O)n1Cc1ccc(C(=O)O)cc1` the “%Inh” value was 8%.
